In PubChem BioAssay:
Active and inactive are the calls of the source.

Legend:
[1] = test system: Plasmodium falciparum Sir2 (PF13_0152, Sir2A); assay: Plasmodium falciparum Sir2A binding compounds – biochemical, small-molecule microarray, 635 nm fluorescence, primary screen (AID 1098); conditions: fluorescence 635 nm, higher = more signal;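 note: score merges spot fluorescence intensity with its signal-to-noise ratio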
[2] = probe aDKK1 binding to arrayed compounds – biochemical, biotinylated probe, 635/667 nm fluorescence, primary screen (AID 1099); conditions: small-molecule microarray, higher = more signal;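 note: score merges 667nm spot fluorescence with signal to noise across triplicate slides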
[3] = probe aCHRDL2 binding to arrayed compounds – biochemical, biotinylated probe, 635/667 nm fluorescence, primary screen (AID 1100); conditions: small-molecule microarray, higher = more signal
[4] = change in splice reporter luminescence, either direction, cell-based, HEK293, spliceosome inhibition project, primary screen (AID 1101); conditions: HEK293 splicing luciferase reporter, 24 h, higher = more signal, called active from +8 up or from −8 down;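 note: HEK293 cells carrying a splicing-competent luciferase reporter gene; test concentration not given here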
[5] = molecular target: Fibroblast growth factor 10 (Homo sapiens) (UniProt O15520); assay: compounds binding fibroblast growth factor 10 – biochemical, small-molecule microarray, 635 nm fluorescence, primary screen (AID 1102); conditions: FGF10 binding, fluorescence 635 nm, higher = more signal
Fibroblast growth factor 10 (Homo sapiens), sequence (O15520 whole entry, looked up): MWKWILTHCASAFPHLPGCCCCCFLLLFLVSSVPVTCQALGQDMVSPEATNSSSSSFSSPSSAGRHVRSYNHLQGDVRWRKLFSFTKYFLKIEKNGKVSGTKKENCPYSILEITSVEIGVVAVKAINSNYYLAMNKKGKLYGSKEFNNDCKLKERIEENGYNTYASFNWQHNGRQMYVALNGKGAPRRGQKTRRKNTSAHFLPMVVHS

[6] = test system: glycogen synthase kinase-3 (GSK3A per assay name; protocol says GSK3B); assay: compounds binding glycogen synthase kinase-3 – biochemical, small-molecule microarray, 635 nm fluorescence, GSK3A, primary screen (AID 1103); conditions: fluorescence 635 nm, higher = more signal; note: the record names both GSK3A and GSK3B
[7] = molecular target: Epidermal growth factor receptor (Homo sapiens) (UniProt P00533); assay: compounds binding epidermal growth factor receptor – biochemical, small-molecule microarray, 635 nm fluorescence, primary screen (AID 1104); conditions: EGFR binding, higher = more signal;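 note: score merges 667 nm emission intensity with spot signal to noise over triplicate slides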
Epidermal growth factor receptor (Homo sapiens), sequence (P00533 whole entry, looked up): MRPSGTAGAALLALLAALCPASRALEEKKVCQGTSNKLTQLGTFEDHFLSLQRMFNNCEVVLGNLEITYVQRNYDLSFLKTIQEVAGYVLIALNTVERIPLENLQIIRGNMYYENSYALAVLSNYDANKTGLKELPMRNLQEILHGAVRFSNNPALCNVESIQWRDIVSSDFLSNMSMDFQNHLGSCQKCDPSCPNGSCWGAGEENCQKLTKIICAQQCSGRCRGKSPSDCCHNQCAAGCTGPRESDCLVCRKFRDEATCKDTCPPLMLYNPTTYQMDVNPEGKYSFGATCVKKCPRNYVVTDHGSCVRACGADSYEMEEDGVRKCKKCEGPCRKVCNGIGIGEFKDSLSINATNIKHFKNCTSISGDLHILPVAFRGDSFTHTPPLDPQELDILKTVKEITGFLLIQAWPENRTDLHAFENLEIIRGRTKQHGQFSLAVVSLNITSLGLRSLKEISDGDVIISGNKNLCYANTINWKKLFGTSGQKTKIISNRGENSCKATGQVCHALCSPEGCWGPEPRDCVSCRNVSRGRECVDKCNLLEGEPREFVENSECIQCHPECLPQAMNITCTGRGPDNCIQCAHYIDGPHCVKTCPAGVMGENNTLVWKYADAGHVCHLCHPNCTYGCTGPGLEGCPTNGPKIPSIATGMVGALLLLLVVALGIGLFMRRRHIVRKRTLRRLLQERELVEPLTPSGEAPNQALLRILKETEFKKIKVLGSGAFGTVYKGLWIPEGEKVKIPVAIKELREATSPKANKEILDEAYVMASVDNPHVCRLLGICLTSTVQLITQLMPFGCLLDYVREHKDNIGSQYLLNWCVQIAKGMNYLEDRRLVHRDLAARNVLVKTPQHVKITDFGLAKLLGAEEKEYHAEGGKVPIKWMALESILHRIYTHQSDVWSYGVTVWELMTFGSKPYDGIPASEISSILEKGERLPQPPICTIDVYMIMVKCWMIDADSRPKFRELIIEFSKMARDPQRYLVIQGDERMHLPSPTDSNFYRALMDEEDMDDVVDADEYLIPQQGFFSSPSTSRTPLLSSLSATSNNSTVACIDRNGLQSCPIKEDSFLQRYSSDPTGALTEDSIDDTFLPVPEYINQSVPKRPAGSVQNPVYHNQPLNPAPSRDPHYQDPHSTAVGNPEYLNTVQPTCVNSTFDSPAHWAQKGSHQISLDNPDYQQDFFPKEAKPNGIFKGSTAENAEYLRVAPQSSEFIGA

[8] = molecular target: Follistatin-related protein 3 (Homo sapiens) (UniProt O95633); assay: compounds binding follistatin-related protein 3 – biochemical, small-molecule microarray, 635 nm fluorescence, primary screen (AID 1105); conditions: FSTL3 binding, higher = more signal;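 note: score merges emission near 667 nm and signal to noise per printed spot across three slides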
Follistatin-related protein 3 (Homo sapiens), sequence (O95633 whole entry, looked up): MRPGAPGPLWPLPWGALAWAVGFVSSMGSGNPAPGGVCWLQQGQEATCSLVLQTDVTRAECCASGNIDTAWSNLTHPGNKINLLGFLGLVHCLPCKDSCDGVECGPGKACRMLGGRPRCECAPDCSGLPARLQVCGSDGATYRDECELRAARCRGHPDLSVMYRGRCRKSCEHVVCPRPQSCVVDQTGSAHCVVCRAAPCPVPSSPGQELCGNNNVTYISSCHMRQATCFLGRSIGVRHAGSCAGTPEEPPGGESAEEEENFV

[9] = molecular target: Dickkopf-related protein 1 (Homo sapiens) (UniProt O94907); assay: small molecules binding DKK1 protein – biochemical, small-molecule microarray, 635 nm fluorescence scan, primary screen (AID 1106); conditions: higher = more signal;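 note: score merges emission near 667 nm with signal to noise over three replicate slides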
Dickkopf-related protein 1 (Homo sapiens), sequence (O94907 whole entry, looked up): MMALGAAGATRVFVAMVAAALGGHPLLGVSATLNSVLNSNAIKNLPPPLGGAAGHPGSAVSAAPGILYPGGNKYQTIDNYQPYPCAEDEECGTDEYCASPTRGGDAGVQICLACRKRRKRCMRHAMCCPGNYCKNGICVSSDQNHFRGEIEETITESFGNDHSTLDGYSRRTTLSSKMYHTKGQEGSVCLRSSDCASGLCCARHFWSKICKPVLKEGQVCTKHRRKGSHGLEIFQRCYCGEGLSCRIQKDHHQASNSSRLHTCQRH

[10] = test system: Inhibin beta A chain (activin A); assay: small molecules binding activin A – biochemical, small-molecule microarray, 635 nm fluorescence scan, primary screen (AID 1107); conditions: INHBA, higher = more signal;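 note: mouse activin A protein probed at 4.33 µg/mL on printed slides; score merges bound-protein fluorescence near 667 nm with spot signal-to-noise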
[11] = test system: Human papillomavirus type 1a protein E7 (residues 44-93); assay: small molecules binding HPV E7 44-93 – biochemical, small-molecule microarray, residues 44-93, 635 nm fluorescence, primary screen (AID 1108); conditions: fluorescence 635 nm, higher = more signal;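 note: E7 fragment applied at 1 µg/mL in TBST for 1 h at 4 C; score combines spot fluorescence with its signal to noise ratio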
[12] = hepatitis C replication reporter changes, two-sided – Huh7 cells, luciferase reporter, HCV replication inhibitor project, primary screen (AID 1109); conditions: Huh7 HCV replicon luciferase reporter, 48 h; higher = more signal;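 note: huh7 hepatoma cells harbouring a luciferase neomycin HCV replicon reporter; luciferase luminescence as measure of HCV replicon replication; test concentration not given here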
[13] = molecular target: Left-right determination factor 2 (Homo sapiens) (UniProt O00292); assay: small molecules binding LEFTY2 protein – biochemical, small-molecule microarray, 635 nm fluorescence scan, primary screen (AID 1110); conditions: higher = more signal
Left-right determination factor 2 (Homo sapiens), sequence (O00292 whole entry, looked up): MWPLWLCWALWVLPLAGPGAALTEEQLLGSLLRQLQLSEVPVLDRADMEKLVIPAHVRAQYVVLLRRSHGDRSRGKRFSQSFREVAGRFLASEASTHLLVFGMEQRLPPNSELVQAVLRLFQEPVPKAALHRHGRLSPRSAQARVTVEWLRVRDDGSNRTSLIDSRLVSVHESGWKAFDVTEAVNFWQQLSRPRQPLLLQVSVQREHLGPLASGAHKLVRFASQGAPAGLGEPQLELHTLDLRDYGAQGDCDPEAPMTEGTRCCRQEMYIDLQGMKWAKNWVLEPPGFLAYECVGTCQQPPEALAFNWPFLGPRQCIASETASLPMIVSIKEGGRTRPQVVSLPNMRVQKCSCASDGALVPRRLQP

[14] = molecular target: Calmodulin-1 (Homo sapiens) (UniProt P0DP23); assay: small molecules binding calmodulin-1 with EGTA – biochemical, small-molecule microarray, Cy5-labelled CALM1, profiling panel (AID 1111); conditions: Cy5-CALM1 binding fluorescence, higher = more signal;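 note: labelled calmodulin applied in Tris saline Tween buffer holding calcium plus EGTA and DTT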
[15] = molecular target: Calmodulin-1 (Homo sapiens) (UniProt P0DP23); assay: small molecules binding Ca-loaded calmodulin-1 – biochemical, small-molecule microarray, Cy5-labelled CALM1, plus calcium, artefact control for SMM control-protein annotation, profiling panel (AID 1112); conditions: Cy5-CALM1 binding fluorescence, higher = more signal;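 note: score merges spot fluorescence with signal to noise from triplicate slides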
[16] = probe aWnt5a binding to arrayed compounds – biochemical, biotinylated probe, 635/667 nm fluorescence, primary screen (AID 1113); conditions: small-molecule microarray, higher = more signal;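 note: score merges 667 nm fluorescence intensity with signal-to-noise per printed feature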
[17] = probe aShh binding to arrayed compounds – biochemical, biotinylated probe, 635/667 nm fluorescence, primary screen (AID 1114); conditions: small-molecule microarray, higher = more signal;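 note: probe is biotin-labelled aShh protein from a stem cell growth factor screen; measures binding of labelled protein to compounds printed on the slide; score merges feature fluorescence at 667 nm with signal-to-noise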
[18] = probe aNog binding to arrayed compounds – biochemical, biotinylated probe, 635/667 nm fluorescence, primary screen (AID 1115); conditions: small-molecule microarray, higher = more signal;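 note: probe is biotinylated aNog protein used at 0.15 µg/mL for 1 h at 4 C; z-score combines 667 nm fluorescence of each spot with its signal to noise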
[19] = molecular target: Torsin-1A-interacting protein 1 (Homo sapiens) (UniProt Q5JTV8); assay: compound microarray binding of lysate hLAP1 – cell lysate, small-molecule microarray, COS7 lysate, 635/667 nm fluorescence, primary screen (AID 1116); conditions: 635 nm fluorescence, higher = more signal
Torsin-1A-interacting protein 1 (Homo sapiens), sequence (Q5JTV8 whole entry, looked up): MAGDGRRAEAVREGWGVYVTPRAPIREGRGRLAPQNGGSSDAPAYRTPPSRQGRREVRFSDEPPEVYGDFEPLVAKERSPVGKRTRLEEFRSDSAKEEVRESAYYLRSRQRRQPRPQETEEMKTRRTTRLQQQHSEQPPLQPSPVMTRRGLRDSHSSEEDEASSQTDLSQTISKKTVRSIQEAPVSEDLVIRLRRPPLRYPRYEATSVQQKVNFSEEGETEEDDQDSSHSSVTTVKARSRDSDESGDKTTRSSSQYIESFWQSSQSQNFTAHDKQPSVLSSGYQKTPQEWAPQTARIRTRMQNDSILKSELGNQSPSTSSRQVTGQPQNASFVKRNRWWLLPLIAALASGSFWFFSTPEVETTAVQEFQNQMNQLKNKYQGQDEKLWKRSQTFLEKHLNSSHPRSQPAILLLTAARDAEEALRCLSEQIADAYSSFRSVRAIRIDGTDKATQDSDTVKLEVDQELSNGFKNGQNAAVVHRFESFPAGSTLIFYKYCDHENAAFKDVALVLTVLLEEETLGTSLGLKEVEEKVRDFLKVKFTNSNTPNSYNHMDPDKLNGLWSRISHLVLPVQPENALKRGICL

[20] = molecular target: Alpha-bungarotoxin (Bungarus multicinctus) (UniProt P60615); assay: compounds binding labelled alpha-BTX control protein – biochemical, small-molecule microarray, Alexa647 label, 635/667 nm fluorescence, artefact control for SMM control protein annotation, profiling panel (AID 1117); conditions: alpha-BTX-A647 binding fluorescence, higher = more signal
Alpha-bungarotoxin (Bungarus multicinctus), sequence (P60615 whole entry, looked up): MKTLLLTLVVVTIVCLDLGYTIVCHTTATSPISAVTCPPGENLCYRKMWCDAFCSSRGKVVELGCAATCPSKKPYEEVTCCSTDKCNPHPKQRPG

SMILES	composite z-score [1]	composite z-score [2]	composite z-score [3]	z-score [4]	composite z-score [5]	composite z-score [6]	composite z-score [7]	composite z-score [8]	composite z-score [9]	composite z-score [10]	composite z-score [11]	z-score [12]	composite z-score [13]	composite z-score [14]	composite z-score [15]	composite z-score [16]	composite z-score [17]	composite z-score [18]	composite z-score [19]	composite z-score [20]
CC(C)(C)N1CC=CC23O[C@@H]4C=CCCOC(=O)C4[C@H]2C(=O)N(CCO)[C@@H]3C1=O (stereo not given in full)	-1.04	-0.106	-0.254	0.288 (inactive)	-0.385	-0.649	-0.306	-0.959	-0.492	0.0863	-0.282	0.361	-0.475	-0.504	-0.511	-0.0924	-0.0146	0.0417	-0.108	1.37
COc1cc(OC)c(C(O)C2C=CC3C(=O)N(C)C(=O)C3N2NC(=O)OC(C)(C)C)cc1Br (stereo not given)	1.07	0.993	1.15	1.51 (inactive)	1.32	1.33	0.26	1.41	0.057	0.594	1.45	-0.706	0.469	1.74	0.767	0.302	0.551	1.71	1.26	1.85
COCCCNC(=O)[C@@]1(Cc2ccccc2N=[N+]=[N-])N=C(c2ccc(OCCCO)cc2)O[C@H]1c1ccccc1	1.55	0.231	1.01	0.181 (inactive)	0.911	1.28	-0.338	0.402	0.157	1.14	1.41	-1.54	-0.394	0.906	-0.257	0.269	0.142	1.76	1.63	0.643
O=C(NCC(F)(F)F)[C@@H]1c2ccccc2C(=O)N(Cc2ccc(OC(F)(F)F)cc2)[C@H]1c1ccc(CO)cc1	1.16	-0.113	0.433	-0.693 (inactive)	0.347	-0.285	-0.0633	0.284	0.0428	0.551	1.4	-0.971	0.174	-0.112	0.0084	-0.0704	0.0839	-0.224	0.148	0.173
C[N+](C)(C)CCCCCCNC(=O)[C@H]1C[C@H]2C(=O)NCC(=O)N2[C@H]1c1ccc(O)cc1	1.51	-0.34	-0.592	-0.271 (inactive)	1.35	0.846	0.056	1.42	0.687	-0.253	1.34	1.4	1.03	0.14	-1.16	-0.0846	0.21	-0.507	-0.489	0.713
CC(C)C[C@@H]1NC(=O)[C@@H]2C[C@H](C(=O)NCCCCCN)[C@H](c3ccc(O)cc3)N2C1=O	0.311	0.283	0.403	0.103 (inactive)	0.843	1.31	0.0233	1.26	0.93	0.585	1.36	-0.196	1.46	1.17	0.953	-0.0194	0.108	-0.651	1.19	1.2
CO[C@H]1O[C@H](CO)[C@@H](OC(=O)Nc2ccc3c(c2)OCO3)[C@H](OC(=O)c2cc3ccccc3[nH]2)[C@H]1OC(=O)c1cc2ccccc2[nH]1	0.787	-0.0268	-0.161	-1.87 (inactive)	0.247	-0.0406	-0.194	0.238	0.283	1.46	-0.343	-1.99	0.117	-0.418	-0.83	-0.168	-0.0709	-0.315	0.0724	0.279
C=CC[C@]1(C(=O)NCCN2CCOCC2)N=C(c2ccc(OCCCO)cc2)O[C@H]1c1ccccc1CN=[N+]=[N-]	0.817	0.96	0.723	0.346 (inactive)	1.2	0.703	0.409	-0.0125	1.54	1.57	0.396	-1.59	0.632	0.21	-0.528	0.0023	-0.203	-0.193	0.554	-0.0452
CCCCC(O)C1C=CC2C(=O)N(c3ccccc3)C(=O)C2N1Nc1ccc(C(C)C)cc1 (stereo not given)	0.562	-0.109	0.214	-0.479 (inactive)	1.05	1.26	0.341	1.04	0.223	0.63	1.41	0.318	0.154	1.25	0.304	0.0974	0.0875	-0.503	-0.236	1.06
COC(=O)[C@@]1(Cc2ccc(F)cc2)[C@H]2c3cc(C(=O)N4CCCC4)n(CCN4CNCC4=O)c3C[C@H]2CN1C(=O)c1ccccc1	1.51	0.845	0.82	1.64 (inactive)	-0.142	1.26	-0.472	0.131	-1.29	0.781	1.44	-1.8	-1	-0.606	-0.234	0.307	0.151	-0.158	2.1	1.07
COc1ccc([Si](C)(C)[C@H]2[C@H](CCn3cc([C@H](O)c4ccccc4)nn3)O[C@@]3(C(=O)N(Cc4ccc(N5C(=O)c6cccc7cccc5c67)cc4)c4ccccc43)[C@@H]2C)cc1	0.93	0.0396	0.538	-0.64 (inactive)	0.324	-0.509	-0.775	-0.617	-0.858	-1.13	0.0891	-2.6	-0.638	0.103	0.0758	-0.131	-0.154	-0.0065	0.112	0.0628
